# In PubChem BioAssay (NCI):
# About 83,000 compounds went through this panel and 20% of them were active in at least one assay; those are over-represented in the sample as a whole.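 Note: values are percent growth. 100 is the growth of untreated cells, values between 100 and 0 indicate rising inhibition; between -100 and 0 indicates cell death.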 Values without a mark were called inactive. Activity calls are given as the source filed them. The calls were made as follows: active = growth percent below 10; inactive = the rest.
# How the values were obtained:
# Assay in all cases: NCI-60 one-dose screen, 48 h (100 = growth as untreated, 0 = no growth, -100 = all killed)
# Settings in all cases: 10 µM unless noted
# DU-145 prostate = test system: DU-145 prostate
# K-562 leukemia = test system: K-562 leukemia
# MALME-3M melanoma = test system: MALME-3M melanoma
# MDA-MB-231 breast = test system: MDA-MB-231 breast
# RXF 393 renal = test system: RXF 393 renal
# SF-268 CNS = test system: SF-268 CNS
# SF-295 CNS = test system: SF-295 CNS
# SF-539 CNS = test system: SF-539 CNS
# UACC-257 melanoma = test system: UACC-257 melanoma
# M14 melanoma = test system: M14 melanoma
# HCT-15 colon = test system: HCT-15 colon
# HT29 colon = test system: HT29 colon
# SNB-75 CNS = test system: SNB-75 CNS
# SNB-19 CNS = test system: SNB-19 CNS
# U251 CNS = test system: U251 CNS
# PC-3 prostate = test system: PC-3 prostate
# SK-MEL-5 melanoma = test system: SK-MEL-5 melanoma
# UACC-62 melanoma = test system: UACC-62 melanoma
# LOX IMVI melanoma = test system: LOX IMVI melanoma
# SK-MEL-28 melanoma = test system: SK-MEL-28 melanoma
SMILES,growth (DU-145 prostate),growth (K-562 leukemia),growth (MALME-3M melanoma),growth (MDA-MB-231 breast),growth (RXF 393 renal),growth (SF-268 CNS),growth (SF-295 CNS),growth (SF-539 CNS),growth (UACC-257 melanoma),growth (M14 melanoma),growth (HCT-15 colon),growth (HT29 colon),growth (SNB-75 CNS),growth (SNB-19 CNS),growth (U251 CNS),growth (PC-3 prostate),growth (SK-MEL-5 melanoma),growth (UACC-62 melanoma),growth (LOX IMVI melanoma),growth (SK-MEL-28 melanoma)
COc1ccc(N2C(=O)/C(=C/C(Cl)=C/c3ccc([N+](=O)[O-])cc3)SC2=S)cc1,5.02% (active),0.935% (active),26.4%,7.73% (active),-77.9% (active),12.3%,-32.1% (active),-22.8% (active),48.2%,12.3%,-24.1% (active),-20.9% (active),-33.8% (active),2.68% (active),-83.1% (active),2.17% (active),29.3%,-25.2% (active),-86.2% (active),13.7%
CN1CCN(Cc2ccc(NC(=O)c3cncc(C#Cc4c(N)ncc5c(F)cccc45)c3)cc2C(F)(F)F)CC1,-90.3% (active),-66.9% (active),-74.3% (active),-89.6% (active),-91.5% (active),-63.6% (active),-70.6% (active),-95.4% (active),-73% (active),-66% (active),-83.7% (active),-77.1% (active),-81% (active),-97% (active),-88.4% (active),-69.2% (active),-87.2% (active),-93.3% (active),-96.1% (active),-86.5% (active)
CCCC1Cc2cc(-n3nc(C)c4c3CC(C)(C)CC4=O)cc(NC3CCC(O)CC3)c2C(=O)N1 (stereo not given),53.7%,14.3%,12.3%,-15.1% (active),65.3%,65.3%,21%,34.4%,37.1%,33.7%,26.1%,11.6%,66.6%,50%,41.5%,42.8%,40.7%,6.33% (active),5.91% (active),31.5%
Nc1nc(N)c2c(n1)NC(c1ccc3c(c1)OCO3)CC(c1cccc(Nc3ccncc3)c1)=N2 (stereo not given),106%,44.3%,100%,94.2%,82.2%,68.1%,96.5%,101%,67.3%,83.5%,98.4%,61.3%,66.9%,94.5%,80.8%,50.8%,90%,87.6%,48.5%,108%
CCCCN(CCC#N)C(N)=O,97.2%,115%,98.4%,104%,109%,99.7%,111%,100%,101%,112%,101%,114%,105%,98.9%,107%,91.2%,99.5%,95.4%,105%,102%
CC1=C2[C@@H](CC1)[C@]1(C)O[C@@](C(C)C)(C[C@H]1OC(=O)CO)[C@H]2OC(=O)CCCc1ccccc1,75.8%,53.9%,57.3%,88.2%,86.2%,73.4%,78.5%,96.6%,85.1%,77.5%,65.7%,72.1%,90.8%,92.5%,74.5%,26.9%,66.8%,40.2%,52.3%,90.2%
COc1cc(C)cc(-c2c(-c3cc(N4CC(O)C4)nc(-c4cccnc4)n3)cnn2C)c1,89.5%,80.1%,104%,55%,77.9%,98.5%,92.8%,94.3%,109%,90.6%,77.4%,88.3%,82.5%,91.4%,91.3%,82.5%,69.8%,73.1%,52.9%,92.5%
COc1ccc(CNc2ccc3nc(CCC4CCCCC4)[nH]c3c2)cc1,83.4%,19.6%,59.4%,79.7%,74.2%,71.4%,91%,76.4%,75.3%,75.7%,42%,18.4%,69.4%,84%,60.9%,59.1%,38%,69.9%,81.5%,76.4%
Cc1ccc(C(=O)Nc2ccc(CN3CCN(C)CC3)c(C(F)(F)F)c2)cc1C#Cc1cnc(N)c2ccccc12,-89.3% (active),-23.5% (active),-59.9% (active),-63.4% (active),-75.5% (active),1.65% (active),-35.9% (active),-84.8% (active),-50.3% (active),-76.7% (active),-69.2% (active),-12.8% (active),-70.4% (active),-66.1% (active),-70.5% (active),3.18% (active),-85.4% (active),4.11% (active),-94.5% (active),-86% (active)
Nc1ncc(-c2ccc3ncnc(N4CCc5cc(F)c(Cl)cc54)c3c2)cc1C(F)(F)F,33.5%,15%,13.6%,23.9%,-33.6% (active),34.1%,26%,8.36% (active),48.2%,33.8%,17.9%,20.4%,-14.3% (active),46.1%,47.8%,25.2%,37.8%,20.4%,12.7%,38.3%
COc1ccc(S(=O)(=O)N(C)c2oc(-c3ccc(Cl)cc3)nc2C#N)cc1,97.9%,20.3%,68.9%,87%,80.1%,82.7%,91.9%,82.9%,86.7%,53.8%,44.3%,65.9%,65.1%,81%,81.1%,87.4%,86.1%,59.1%,71.9%,84.4%
Cc1ccc2c(n1)C[C@H](C(C)(C)O)CC[C@H]2C,107%,101%,94.4%,97.1%,114%,101%,93.4%,100%,104%,104%,99.4%,107%,91.8%,91.8%,94.4%,104%,98.9%,94.4%,101%,106%
O=C1C(Nc2ccc(Br)cc2)=C(I)C(=O)c2ncccc21,20.5%,5.98% (active),-6.23% (active),6.88% (active),45.8%,46.2%,86.6%,15.3%,49.3%,10.4%,6.76% (active),54.7%,26.4%,68.3%,32%,39.3%,-17.7% (active),9.48% (active),-3% (active),63.7%
CCN1CCN(c2cc(C(=O)Nc3cccc(Nc4ccc5c(OC)cccc5n4)c3)cc(C(F)(F)F)c2)CC1,23.3%,-29.8% (active),-59.6% (active),9.58% (active),17.3%,32.8%,14%,19.5%,-40.3% (active),-41.9% (active),-15.9% (active),-60% (active),35.8%,36%,13.9%,7.66% (active),-1.86% (active),13%,-94.1% (active),-44.4% (active)
CC(=O)/C(Br)=C/c1ccc(Br)o1,68.5%,4.61% (active),61.4%,95.7%,-13.5% (active),75%,73.7%,94%,102%,64.9%,65.8%,62.4%,92.6%,87.8%,80.4%,80.8%,-0.755% (active),85.9%,38.7%,60.8%
